TAG inh = inhibitors of triacylglycerol accumulation, primary screen, cell-based, uHTS, fluorescence, H9c2 | H9c2 cells, Nile Red lipid (TAG) fluorescence; cells loaded with 200 µM oleic acid | 0.66% of 230,000 active | AID 651582, 2012 | inhibition, % at 12.5 µM;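 active = pattern-corrected inhibition of lipid staining of at least 50% with the nuclear-stain viability signal not falling by more than 50%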;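 also: 0% = DMSO wells and 100% = triacsin C control wells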
CHT allo act = CHT positive allosteric modulators, primary screen, cell-based, membrane potential dye, choline EC20 | B-score at 10 µM | AID 488977, 2010 | CHT-expressing cells; hits give high values; LV-AA mutant CHT in HEK293 cells | High affinity choline transporter 1 (Homo sapiens), Q9GZV3 | 0.49% of 310,000 active;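 active = initial fluorescence not abnormally high and integrated response B-score, plate-corrected, over 3 SD above library mean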
Target sequence (Q9GZV3 whole entry, looked up): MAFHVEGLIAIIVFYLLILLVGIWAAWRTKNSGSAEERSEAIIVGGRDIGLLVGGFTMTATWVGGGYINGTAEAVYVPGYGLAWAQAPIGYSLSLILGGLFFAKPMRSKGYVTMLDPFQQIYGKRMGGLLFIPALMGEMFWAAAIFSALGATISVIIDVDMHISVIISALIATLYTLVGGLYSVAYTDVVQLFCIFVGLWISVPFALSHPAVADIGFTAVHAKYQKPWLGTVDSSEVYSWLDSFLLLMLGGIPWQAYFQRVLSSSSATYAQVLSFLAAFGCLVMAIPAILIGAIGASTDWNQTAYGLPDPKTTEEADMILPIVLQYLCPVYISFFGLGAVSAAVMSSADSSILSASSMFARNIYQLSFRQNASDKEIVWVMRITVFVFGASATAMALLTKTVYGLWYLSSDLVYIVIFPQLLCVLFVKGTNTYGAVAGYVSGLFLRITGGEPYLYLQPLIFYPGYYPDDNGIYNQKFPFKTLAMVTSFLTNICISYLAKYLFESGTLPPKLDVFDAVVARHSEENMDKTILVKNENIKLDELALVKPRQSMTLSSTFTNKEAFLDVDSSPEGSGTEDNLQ
CHT inh = inhibitors of human choline transporter CHT | High affinity choline transporter 1 (Homo sapiens), Q9GZV3 | CHT-expressing cells, membrane potential dye, choline response; hits give low values | B-score at 10 µM | 0.86% of 310,000 active | AID 488975, 2010;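 active = B-score over 3 SD under the library average, and starting fluorescence ratio not unusually high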;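 also: choline stimulus applied at its EC90 after an EC20 pre-addition; B-score computed on integrated fluorescence ratio after choline addition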
beta cell repl = inducers of MIN6 beta-cell proliferation, primary screen, ATP luminescence, uHTS; MIN6 cells proliferation, ATPlite luminescence, 48 h; cells starved in 0.2% serum; 100% = growth in 10% serum; proliferation, % at 10 µM; 0.29% of 330,000 active;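 active = compounds whose signal lies at least 3.5 SD above the mean of all wells on their plate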;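 also: 0% = DMSO-treated cells in low-serum medium and 100% = 10% serum control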
CHT block conf = CHT inhibitors, confirmation, cell-based, membrane potential dye, duplicate; shares compounds with CHT inh; CHT-expressing cells, choline membrane potential dye; LV-to-AA substituted CHT, HEK293 cells; CHT activity remaining % of control (hits give low values), % at 10 µM; 70% of 2,400 active; AID 493221, 2011;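 active = choline transporter activity left, mean of duplicates at 10 µM, below buffer-only control mean minus 3 SD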;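 also: depolarization triggered by choline at its EC90 following an EC20 pre-addition; 0% = hemicholinium-3 full block and 100% = buffer-only control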
HEK293 MPD ctr = membrane potential effects in parental HEK293, counter-screen for CHT inhibitor project, cell-based, membrane potential dye; AID 493222, 2011; 4% of 2,400 active; membrane potential ratio readout (active if shifted either direction beyond buffer ±3SD; no single direction) at 10 µM; choline response; active = decrease or increase beyond buffer ±3SD; shares compounds with CHT inh;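 also: parental cells lack the transporter so any hit is non-specific; ratio is peak minus trough fluorescence over baseline after EC90 choline challenge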
The depositor's hits bear a star; i = inactive; . = no result given. Rows were chosen to be rich in hits. Some 1.7% of all compounds tested hit in one or more screens of this group.

SMILES	TAG inh	CHT allo act	CHT inh	beta cell repl	CHT block conf	HEK293 MPD ctr
O=C1NC(=O)/C(=C/c2cccc3ccccc23)S1	.	i	-5*	-4	62%*	i
Oc1c(Br)cc(Br)cc1C=Nc1ccc2c(c1)OCCO2	-9	i	-5.3*	-7	i	i
COc1ccc(C(=O)Nc2ccccc2C(=O)NCCCn2ccnc2)cc1	14	.	.	.	.	.
C[C@H](CO)N1C[C@H](C)[C@@H](CN(C)C(=O)Nc2ccc(F)cc2)Oc2ncc(-c3ccc(F)cc3)cc2C1=O	3	.	.	.	.	.
CCc1oc(C(=O)O)cc1CN(CC)CC	.	i	i	-2	.	.
Cc1ccc(NC(=O)CN(C)S(=O)(=O)c2cccs2)c(Br)c1	.	i	i	0	.	.
C=CCn1c(O)c(N=O)c2ccccc21	2	i	i	2	.	.
CCCOc1ccc2ccccc2c1/C=C1\SC(=O)NC1=O	5	i	-6.4*	-4	i	i
Nc1ccc(C(=O)C(=O)c2ccccc2)cc1	-15	i	i	-2	.	.
COc1ccc(CSc2nc3nc(C)cc(C)n3n2)cc1F	.	i	-6*	0	46%*	i
CN(Cc1nc(-c2ccncc2)no1)S(=O)(=O)c1ccc(Br)cc1	-4	i	-8*	-2	i	i
C[C@@H]1CN([C@H](C)CO)C(=O)c2cc(NC(=O)Nc3ccc(C(F)(F)F)cc3)ccc2O[C@H]1CN(C)Cc1ccc(Cl)c(Cl)c1	47	.	.	-5	.	.
O=C(NNC(=O)C1CC1)c1ccc(-c2ccccc2)cc1	.	i	i	-1	.	.
O=C(CN1C(=O)CCC1=O)Nc1cccc(NC(=O)CN2C(=O)CCC2=O)c1	0	i	i	1	.	.
Cc1ccc(S(=O)(=O)N2CCN(C(=O)COC(=O)c3cnc(C)cn3)CC2)c(C)c1	-2	i	i	-2	.	.
O=C(Oc1ccccc1C(=O)N1CCOCC1)c1ccc(F)cc1	2	i	-8.2*	-1	i	i
Cc1c(NC(=S)NC(=O)c2ccc(COc3ccccc3)cc2)cccc1C(=O)O	21	i	-6.3*	-5	i	i
Cc1ccc(/C=C/C(=O)NCCc2cccc(Cl)c2)o1	-9	i	i	-5	.	.
COc1cccc(-c2cccc(NC(=O)C3CCN(CCCn4cccn4)CC3)c2)c1	12	.	.	.	.	.
O=C(NCCN1CCCC1)c1ccc2c(c1)N(Cc1cccc(Cl)c1)C(=O)c1ccccc1S2(=O)=O	.	i	-9.5*	-5	34%*	i
CCOC(=O)C(Cc1ccccc1)NC(=O)CCCC(=O)c1ccccc1 (centres undefined)	.	i	-5.9*	-6	45%*	i
COc1cccc(NC(=O)CN2CCN(c3ccccc3F)CC2)c1	-1	i	-5.9*	-2	i	i
Cn1c(=O)c2[nH]c(Cc3cccc4ccccc34)nc2n(C)c1=O	-5	.	.	.	.	.
Cn1c(=O)c2c(nc(N3CCOCC3)n2CCc2ccccc2)n(C)c1=O	-4	i	i	0	.	.
O=[N+]([O-])/C(C(=C(Cl)Cl)N1CCN(Cc2ccccc2)CC1)=C1\NCCN1Cc1ccc(Cl)nc1	10	i	-13*	-3	4.7%*	i
Cc1ccc(NC(=O)CCNCc2ccco2)cc1S(=O)(=O)N(C)C	12	i	i	-1	.	.
C[N+](C)(C)CC=O	3	i	-6*	5	22%*	i
COc1cccc(CSc2nnc(CSc3nc4nc(C)cc(C)n4n3)s2)c1	.	i	i	2	.	.
CCOC(=O)N/N=C/c1ccc(OCCSc2ccc(Cl)cc2)c(OCC)c1	.	i	-5*	-2	i	i

High-throughput results as filed in PubChem.
